The supplement of paper PMC12024424
Structures can show the parent of a compound that is named as a salt.

Each compound was assayed on Staphylococcus aureus Sa2 (MRSA, cystic fibrosis isolate) (assay: growth reduction vs untreated control (OD550); higher = stronger antibacterial activity). Settings: 0.1 mM; 24 h.
Procedure: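 Single-dose screen of the MedChem Express Drug Repurposing Library (0.1 mM, 1% DMSO) against planktonic MRSA S. aureus Sa2 (CF isolate) in TSB in 96-well plates, 37 °C aerobic, 24 h. Assays were run in triplicate and repeated twice.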
CCc1oc2ccccc2c1C(=O)c1cc(Br)c(O)c(Br)c1 [Benzbromarone] gave a growth reduction of 100%.
Compound CCCCCCCCOc1ccccc1C(=O)Nc1ccc(C(=O)OCC[N+](C)(CC)CC)cc1 [Otilonium (bromide)] has a growth reduction of 100%.
Work on CC(C)c1cc(Oc2c(Br)cc(NC(=O)CC(=O)O)cc2Br)ccc1O [Eprotirome] yielded a growth reduction of 99.3%.
C[C@H]1CNCCCN1S(=O)(=O)c1cccc2cncc(F)c12 [Ripasudil] gave a growth reduction of 100%.
COCCNCCc1cccc(Nc2ncc3c(n2)-c2ccccc2[C@H](c2ccccc2F)C3)c1 [Derazantinib] was tested, and the growth reduction was 100%.
With COc1cccc2c1c(O)c(C(=O)N(C)c1ccc(C(F)(F)F)cc1)c(=O)n2C [Tasquinimod] the growth reduction was 92.4%.
O=[N+]([O-])c1ccc(O)c2ncccc12 [Nitroxoline] gave a growth reduction of 98.4%.
Work on COc1cc(C(=O)O)ccc1NC(=O)[C@@H]1N[C@@H](CC(C)(C)C)[C@](C#N)(c2ccc(Cl)cc2F)[C@H]1c1cccc(Cl)c1F [Idasanutlin] yielded a growth reduction of 100%.
In the case of CC/C(=C(/CC)c1ccc(O)cc1)c1ccc(O)cc1 [Diethylstilbestrol], the growth reduction is reported as 100%.
Clc1ccc(C(c2ccccc2Cl)C(Cl)Cl)cc1 (stereo not given) [Mitotane] was tested, and the growth reduction was 100%.
Cc1ccc2c(=O)c3cccc(CC(=O)O)c3oc2c1C [Vadimezan] was tested, and the growth reduction was 100%.
CCCCCCCCc1ccc(CCC(N)(CO)CO)cc1 [Fingolimod (hydrochloride)] was tested, and the growth reduction was 100%.
C=C[C@@](C)(/C=C/c1ccc(O)cc1)CCC=C(C)C [Bakuchiol] gave a growth reduction of 100%.
For CCCCCCCCCCCCCCCCCCOP(=O)([O-])OC1CC[N+](C)(C)CC1 [Perifosine], the growth reduction was 96.9%.
With Cc1nc2sccn2c(=O)c1CCN1CCC(=C(c2ccc(F)cc2)c2ccc(F)cc2)CC1 [Ritanserin] the growth reduction was 97.5%.
For CC(=O)O[C@@H]1CC[C@@]2(C)[C@@H](CC[C@]3(C)[C@@H]2C(=O)C=C2[C@@H]4[C@@H](C)[C@H](C)CC[C@]4(C)CC[C@]23C)[C@@]1(C)C(=O)O, the growth reduction was 100%.
With CNC(=O)c1ccc(Nc2ncc(C(F)(F)F)c(NCc3nccnc3N(C)S(C)(=O)=O)n2)cc1 [Defactinib] the growth reduction was 96.2%.
O=C(OCC(O)CO)c1ccccc1Nc1ccnc2cc(Cl)ccc12 (stereo not given) [Glafenine] gave a growth reduction of 100%.
Cc1cc(CC(C)CC(C)(C)C)n(O)c(=O)c1 (stereo not given) [Piroctone olamine] showed a growth reduction of 100%.
OC(c1cc(C(F)(F)F)nc2c(C(F)(F)F)cccc12)C1CCCCN1 (stereo not given) [Mefloquine (hydrochloride)] was tested, and the growth reduction was 100%.
Work on O=c1nc(OC[C@@H]2COCCO2)cc2n1CCc1cc(C#CC3CC3)ccc1-2 yielded a growth reduction of 96.2%.
Cc1cc(SCc2sc(-c3ccc(C(F)(F)F)cc3)nc2C)ccc1OCC(=O)O gave a growth reduction of 100%.
For OCc1cc([C@@H](O)CNCCCCCCOCCOCc2c(Cl)cccc2Cl)ccc1O [Vilanterol], the growth reduction was 99.9%.
O=C(O)C1(c2ccc(-c3ccc(Cl)c(Cl)c3)c(F)c2)CC1 [Itanapraced] was tested, and the growth reduction was 100%.
For C=C[C@@H]1C[C@]1(NC(=O)[C@@H]1C[C@@H]2CN1C(=O)[C@H](C(C)(C)C)NC(=O)O[C@@H]1C[C@H]1CCCCCc1nc3ccc(OC)cc3nc1O2)C(=O)NS(=O)(=O)C1CC1 [Grazoprevir hydrate], the growth reduction was 100%.
Work on COc1cc(C(=O)NS(=O)(=O)c2ccccc2C)ccc1Cc1cn(C)c2ccc(NC(=O)OC3CCCC3)cc12 [Zafirlukast] yielded a growth reduction of 100%.
CSc1ccc2c(c1)N(CCC1CCCCN1C)c1ccccc1S2 (stereo not given) [Thioridazine (hydrochloride)] showed a growth reduction of 100%.
Compound Cc1ccc(C#Cc2ccc(S(=O)(=O)N[C@H](Cc3c[nH]c4ccccc34)C(=O)O)s2)cc1 has a growth reduction of 98.4%.
In the case of CC(C)(C)Cn1c(N)nc2ccc(-c3[nH]c(C(C)(C)C)nc3-c3ccc(F)cc3)nc21 [Ralimetinib dimesylate], the growth reduction is reported as 100%.
With COc1ccc(Cl)c(Nc2nc3ccccc3nc2NS(=O)(=O)c2cccc(NC(=O)C(C)(C)N)c2)c1 [Pilaralisib] the growth reduction was 100%.
CC1(C)CCC2=C(O1)c1ccccc1C(=O)C2=O [β-Lapachone] gave a growth reduction of 100%.
For CCOc1cc2ncc(C#N)c(Nc3ccc(F)c(Cl)c3)c2cc1NC(=O)/C=C/CN(C)C [Pelitinib], the growth reduction was 90.6%.
With CCN(C/C=C\c1ccc(C2CCCCC2)c(Cl)c1)C1CCCCC1 the growth reduction was 100%.
With O=C(O)c1ccc2nc(-c3cc(Cl)cc(Cl)c3)oc2c1 [Tafamidis meglumine] the growth reduction was 93.9%.
In the case of Clc1ccc(Nc2nnc(Cc3ccncc3)c3ccccc23)cc1 [Vatalanib (dihydrochloride)], the growth reduction is reported as 100%.
Cc1cnc(NC(=O)Nc2cc(Br)c(C)cc2OC[C@@H]2CNCCO2)cn1 [Rabusertib] gave a growth reduction of 100%.
In the case of CCOC(=O)[C@H](CCc1ccccc1)N[C@@H](C)C(=O)N1[C@H](C(=O)O)C[C@@H]2CCC[C@@H]21 [Ramipril], the growth reduction is reported as 92.1%.
O/N=c1\cc(-c2cc3sccc3cn2)oc2ccc(CCCN3CCOCC3)cc12 [Foliglurax (monohydrochloride)] was tested, and the growth reduction was 100%.
Work on CC(/C=C/C=C(\C)C(=O)O)=C\C=C\C=C(C)\C=C\C=C(/C)C(=O)O [Transcrocetin meglumine salt] yielded a growth reduction of 100%.
In the case of CCN(CC)CCOc1ccc(C(=C(Cl)c2ccccc2)c2ccccc2)cc1 [Clomiphene (citrate)], the growth reduction is reported as 100%.
